In the supplement of paper PMC9177965:

Tests used:
[1] = test system: HT29 RNF43 G659fs (RNF43 659mut, CRISPR-edited); assay: cell viability activity relative to DMSO (negative = inhibition); higher = more viable cells (less growth inhibition); conditions: 5 µM; 96 h
Description: (§1)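 Broad Repurposing Library primary screen at a single dose of 5 uM. HT29 sg-Ctrl and HT29 RNF43 G659fs CRISPR-edited isogenic cells were seeded at 2500 cells/well in 384-well plates in duplicate and treated for 96 h. Viability was read by CellTiter-Glo and reported as % activity relative to DMSO, with MG132 as the positive control (negative = growth inhibition).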

[2] = test system: HT29 sg-Ctrl (RNF43 wildtype); assay: as above; conditions: 5 µM; 96 h
Description: as §1

**Q.** For CC(C)[C@H]1c2ccc(F)cc2CC[C@@]1(CCN(C)CCCc1nc2ccccc2[nH]1)OC(=O)C1CC1, which cell viability activity [1] is on record?
**A.** The cell viability activity was -90%.

**Q.** And the cell viability activity [2]?
**A.** Its cell viability activity is -90.4%.

**Q.** CCCCc1oc2ccc(NS(C)(=O)=O)cc2c1C(=O)c1ccc(OCCCN(CCCC)CCCC)cc1 was tested. Which cell viability activity [1] did it give?
**A.** Its cell viability activity is -96.2%.

**Q.** What about the cell viability activity [2] of the same compound?
**A.** Its cell viability activity is -91.7%.

**Q.** Cc1cc(Nc2nc(N[C@@H](C)c3ncc(F)cn3)ncc2Cl)[nH]n1 was tested. Which cell viability activity [1] did it give?
**A.** Its cell viability activity is -32.8%.

**Q.** And the cell viability activity [2]?
**A.** The cell viability activity was -31.6%.

**Q.** Which results are given for COC(=O)c1ccc2c(C(=Nc3ccc(N(C)C(=O)CN4CCN(C)CC4)cc3)c3ccccc3)c(O)[nH]c2c1?
**A.** cell viability activity [1]: -73.8%; cell viability activity [2]: -34.2%

**Q.** How did the cell viability activity [1] turn out when CN1CCCN=C1COC(=O)C(O)(c1ccccc1)C1CCCCC1 (stereo unspecified) was run?
**A.** Its cell viability activity is -55.3%.

**Q.** And the cell viability activity [2]?
**A.** The cell viability activity was -50.3%.

**Q.** What does the source list for CN(NC(=O)CC(=O)NN(C)C(=S)c1ccccc1)C(=S)c1ccccc1?
**A.** cell viability activity [1]: -30.6%; cell viability activity [2]: -15.3%

**Q.** What does the source list for COc1cccc(Nc2ncnn3ccc(CN4CC[C@@H](N)[C@H](O)C4)c23)c1?
**A.** cell viability activity [1]: -24%; cell viability activity [2]: -31.4%

**Q.** For CNCCCOc1cc(F)c(-c2c(Cl)nc3ncnn3c2N[C@@H](C)C(F)(F)F)c(F)c1, which cell viability activity [1] is on record?
**A.** The cell viability activity was -72.6%.

**Q.** What about the cell viability activity [2] of the same compound?
**A.** The cell viability activity was -62.1%.

**Q.** How did the cell viability activity [1] turn out when CCCCCCCC(=O)N[C@H](CN1CCCC1)[C@H](O)c1ccc2c(c1)OCCO2 was run?
**A.** Its cell viability activity is -40.1%.

**Q.** What about the cell viability activity [2] of the same compound?
**A.** The cell viability activity was -40.4%.

**Q.** What does the source list for CCNC(=O)C#Cc1ccc2c(C(=Nc3ccc(CN(C)C)cc3)c3ccccc3)c(O)[nH]c2c1?
**A.** cell viability activity [1]: -98.3%; cell viability activity [2]: -96.8%

**Q.** Which cell viability activity [1] does the source give for C1CCC(C(CC2CCCCN2)C2CCCCC2)CC1 (stereo unspecified) here?
**A.** Its cell viability activity is -92.4%.

**Q.** What about the cell viability activity [2] of the same compound?
**A.** Its cell viability activity is -89%.

**Q.** Which results are given for CCOc1cc(C(=O)N2CCC(N3CCN(C)CC3)CC2)ccc1Nc1ncc2c(n1)N(C1CCCC1)c1ccccc1C(=O)N2C?
**A.** cell viability activity [1]: -64.4%; cell viability activity [2]: -65.5%

**Q.** How did the cell viability activity [1] turn out when Nc1ccc(F)cc1NC(=O)c1ccc(CNC(=O)/C=C/c2cccnc2)cc1 was run?
**A.** Its cell viability activity is -39.6%.

**Q.** And the cell viability activity [2]?
**A.** Its cell viability activity is -64.8%.
